In the supplement of paper PMC8975748:
Counter-ions that a name gives are not always drawn.

test system: Saccharomyces cerevisiae BY4741 SeMeCo community; assay: z-score of subpopulation abundance vs DMSO median, subpopulation auxotrophic for HM; higher = larger share of this subpopulation than in DMSO controls; details: 10 µM; 24 h; SM minimal medium; subpopulation (auxotrophy): HM
Description: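 Fluorescent four-plasmid SeMeCo (self-establishing metabolically cooperating S. cerevisiae BY4741 community; plasmids pH-mRuby2, pL-mWasabi, pU-eCFP, pM-TagRFP657) was grown 24 h in minimal SM medium with each Selleck FDA-approved drug at 10 µM in 384-well plates. Cells were fixed and imaged by high-content confocal microscopy. For each auxotrophic subpopulation (and the prototroph), a z-score gives the deviation from the DMSO vehicle-control population median.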

Row | SMILES | z-score of subpopulation abundance
1 | CN(C)C[C@@H]1CCn2cc(c3ccccc32)C2=C(C(=O)NC2=O)c2cn(c3ccccc23)CCO1 | 0.28
2 | CN(C)CCc1c[nH]c2ccc(Cn3cncn3)cc12 [Rizatriptan Benzoate] | 0.65
3 | CN(Cc1ccc(C(C)(C)C)cc1)Cc1cccc2ccccc12 [Butenafine HCl] | -1.43
4 | Cc1ccc(-c2cc(C(F)(F)F)nn2-c2ccc(S(N)(=O)=O)cc2)cc1 [Celecoxib] | -0.54
5 | O=C1[C@H]2CCCC[C@H]2C(=O)N1CCCCN1CCN(c2nsc3ccccc23)CC1 [Perospirone hydrochloride] | -0.27
6 | CCn1cc(C(=O)O)c(=O)c2cc(F)c(N3CCN(C)CC3)cc21 [Pefloxacin Mesylate] | 0.05
7 | Cc1ccnc(NS(=O)(=O)c2ccc(N)cc2)n1 [Sulfamerazine] | 2
8 | CCN1CC(CCN2CCOCC2)C(c2ccccc2)(c2ccccc2)C1=O (stereo not given) [Doxapram HCl] | -0.61
9 | CC[C@H](C)C(=O)O[C@H]1C[C@H](O)C=C2C=C[C@H](C)[C@H](CC[C@@H](O)C[C@@H](O)CC(=O)O)[C@H]21 [Pravastatin sodium] | 0.12
10 | Cc1c(S(=O)(=O)O)oc2c1C(=O)C(=O)c1c-2ccc2c1CCCC2(C)C [Tanshinone IIA sulfonate (sodium)] | -0.31
11 | Cc1onc(-c2ccccc2)c1-c1ccc(S(N)(=O)=O)cc1 [Valdecoxib] | -0.77
12 | CN[C@@H]1[C@@H](O[C@H]2O[C@H](CO)[C@@H](N)[C@H](O)[C@H]2O)OC2C[C@@H](N)[C@@H](O[C@H]3[C@H](O)[C@@H](O)[C@H](N)C[C@@H]3N)OC2[C@@H]1O (stereo not given in full) [Apramycin Sulfate] | 0.03
13 | CCCCNc1ccc(C(=O)OCCN(C)C)cc1 [Tetracaine HCl] | 0.5
14 | CN1[C@@H](CC(=O)c2ccccc2)CCC[C@H]1C[C@H](O)c1ccccc1 [Lobeline hydrochloride] | 0.17
15 | CCOC(=O)C1=C[C@@H](OC(CC)CC)[C@H](NC(C)=O)[C@@H](N)C1 [Oseltamivir Phosphate] | -0.4
16 | CCN(CC)CCNC(=O)c1cc(S(C)(=O)=O)ccc1OC [Tiapride Hydrochloride] | 0.84
17 | CCCCN1CCCCC1C(=O)Nc1c(C)cccc1C (stereo not given) [Bupivacaine HCl] | 0.01
18 | Nc1nc2c(ncn2COC(CO)CO)c(=O)[nH]1 [Ganciclovir] | -0.15
19 | OCCOc1ccc(/C(=C(/CCCl)c2ccccc2)c2ccccc2)cc1 [Ospemifene] | 1.37
20 | COCCCOc1ccnc(C[S+]([O-])c2nc3ccccc3[nH]2)c1C (stereo not given) [Rebeprazole sodium] | 0.23

Row | SMILES | z-score of subpopulation abundance
21 | CC1=C(C(=O)O)N2C(=O)[C@@H](NC(=O)[C@H](N)c3ccccc3)[C@H]2SC1 [Cephalexin] | 1.28
22 | CCCC1CC(C(=O)NC(C(C)Cl)C2OC(SC)C(O)C(O)C2O)N(C)C1 (stereo not given) [Clindamycin alcoholate] | 0.91
23 | NC(=O)[C@@H]1CC[C@@H]2CN1C(=O)N2OS(=O)(=O)O [Avibactam sodium] | 0.85
24 | COC(=O)C1=C(C#N)NC(C)=C(C(=O)OC(C)C)C1c1cccc([N+](=O)[O-])c1 (stereo not given) [Nilvadipine] | 1.37
25 | NCCNc1ccc(NCCN)c2c1C(=O)c1ccncc1C2=O [Pixantrone Maleate] | -5.86
26 | O=C1NC(=O)C(c2ccccc2)(c2ccccc2)N1 [Phenytoin] | -0.81
27 | CS(=O)(=O)c1ccc(C2=C(c3ccccc3)C(=O)OC2)cc1 [Rofecoxib] | 1.11
28 | CS(=O)(=O)Nc1ccc([N+](=O)[O-])cc1Oc1ccccc1 [Nimesulide] | 0.64
29 | C[C@]12CC[C@@H]3c4ccc(O)cc4CC[C@H]3[C@@H]1C[C@@H](O)[C@@H]2O [Estriol] | -0.18
30 | CCCCOc1cc(C(=O)NCCN(CC)CC)c2ccccc2n1 [Dibucaine HCl] | -0.88
31 | CO/N=C(\C(=O)N[C@@H]1C(=O)N2C(C(=O)[O-])=C(C[n+]3cccc4c3CCC4)CS[C@H]12)c1csc(N)n1 [Cefpirome sulfate] | 0.31
32 | CCCCC(F)(F)[C@@]1(O)CC[C@H]2[C@@H](CC(=O)[C@@H]2CCCCCCC(=O)O)O1 [Lubiprostone] | -0.8
33 | NC[C@H]1O[C@H](O[C@H]2[C@H](O)[C@@H](O[C@H]3O[C@H](CO)[C@@H](O)[C@H](N)[C@H]3O)[C@H](N)C[C@@H]2N)[C@H](O)[C@@H](O)[C@@H]1O [Kanamycin sulfate] | 1.34
34 | COc1ccc(C(=O)NCc2ccc(OCCN(C)C)cc2)cc1OC [Itopride hydrochloride] | 0.17
35 | CC[C@@H]1/C=C(\C)C[C@H](C)C[C@H](OC)[C@H]2O[C@@](O)(C(=O)C(=O)N3CCCC[C@H]3C(=O)O[C@H](/C(C)=C/[C@@H]3CC[C@@H](O)[C@H](OC)C3)[C@H](C)[C@@H](O)CC1=O)[C@H](C)C[C@@H]2OC [Ascomycin (FK520)] | 1.4
36 | CC1=C(C(=O)O)N2C(=O)[C@@H](NC(=O)[C@H](N)C3=CCC=CC3)[C@H]2SC1 [Cephradine monohydrate] | -0.39
37 | Cc1ccc(O)c([C@H](CCN(C(C)C)C(C)C)c2ccccc2)c1 [Tolterodine tartrate] | 0.62
38 | O=C(O)c1cn(-c2ccc(F)cc2)c2cc(N3CCNCC3)c(F)cc2c1=O [Sarafloxacin HCl] | -0.52
39 | CCN(CC)CCOC(=O)c1ccc(N)cc1Cl [Chloroprocaine HCl] | -0.02
40 | NC(=NCCCCCCN=C(N)N=C(N)Nc1ccc(Cl)cc1)N=C(N)Nc1ccc(Cl)cc1 [Chlorhexidine?2HCl] | -2.23
